# This is a sample that favours compounds with a hit; in the whole collection about 32% have one here.
# PostGolgi ctrl – inhibits growth of the yeast control strain | efflux-deficient yeast background strain, growth absorbance A615, 16 h | inhibition, % at 10 µM | 98,000 tested, 5% active
# PostGolgi yeast – growth inhibition of a yeast mutant, post-Golgi transport screen. post-Golgi transport phenotypic cell assay. inhibition, % at 10 µM. 98,000 tested, 0.9% active;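 also: yeast cells grown in 1536-well plates; yeast grown about 18 h at 30C before absorbance read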
# CYP2C19 act – increases human CYP2C19 enzyme activity; P33261; recombinant CYP2C19, luciferin-H EGE luminescence; stronger effect = higher value; 0 = fully inhibited enzyme, 1 = untreated enzyme; activation factor at 5 µM; 96,000 tested, under 10 active;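 active = activation factor of at least 2 at 5 µM in the primary screen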
# Target sequence (P33261 whole entry, looked up): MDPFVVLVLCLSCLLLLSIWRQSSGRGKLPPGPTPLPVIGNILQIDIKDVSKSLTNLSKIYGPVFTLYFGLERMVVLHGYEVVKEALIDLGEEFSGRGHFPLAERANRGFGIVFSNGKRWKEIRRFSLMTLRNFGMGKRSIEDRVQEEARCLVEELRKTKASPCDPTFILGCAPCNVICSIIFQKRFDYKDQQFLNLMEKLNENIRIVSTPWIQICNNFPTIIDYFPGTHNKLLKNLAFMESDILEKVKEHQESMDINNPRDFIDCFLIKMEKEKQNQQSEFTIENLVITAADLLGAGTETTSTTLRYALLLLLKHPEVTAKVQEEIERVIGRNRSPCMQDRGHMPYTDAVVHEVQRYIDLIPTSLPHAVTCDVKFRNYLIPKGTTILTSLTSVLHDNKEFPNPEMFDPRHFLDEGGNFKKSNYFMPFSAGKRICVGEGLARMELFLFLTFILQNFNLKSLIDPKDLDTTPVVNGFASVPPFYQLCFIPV
# CYP2C9 inhib – blocks human cytochrome P450 2C9 | CYP2C9 Supersomes, luciferin-H conversion, luminescence | inhibition, % at 5 µM | 96,000 tested, 20% active | AID 777;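 active = blocking of liver enzyme CYP2C9 beyond about 50% at 5 µM, limit read from the data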
# CYP2C19 inhib – blocks human cytochrome P450 2C19; P33261; CYP2C19 Supersomes, luciferin-H EGE luminescence, 30 min; inhibition, % at 5 µM; 96,000 tested, 21% active; AID 778;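 active = CYP2C19 inhibition above a set limit at 5 µM in the primary screen, cut at about 50% in these data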
# CYP2C9 act – CYP2C9 (human) activation; P11712; 96,000 tested, 1.4% active; activation factor at 5 µM; AID 1024; recombinant CYP2C9, luciferin-H conversion, luminescence; stronger effect = higher value; factor 1 = untreated enzyme, 0 = blocked;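 active = activation factor of 2 or more for CYP2C9 at a 5 µM dose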
# Numbers stand for hits; n = inactive; x = not tested or not shown. Rule as the data show it, unless noted: active = inhibition above about 30%; inactive = the rest.
SMILES,PostGolgi ctrl,PostGolgi yeast,CYP2C19 act,CYP2C9 inhib,CYP2C19 inhib,CYP2C9 act
O=C(NCC(c1cccnc1)N1CCN(c2ccc(F)cc2)CC1)c1ccc(F)cc1 (centres undefined),n,n,n,77,81,n
CCOC(=O)CCN(Cc1sccc1C)S(=O)(=O)c1ccc(F)cc1,n,n,n,66,85,n
CCOC(=O)c1cccc(NC(=O)CS(=O)(=O)Cc2nc(-c3cccc(OC)c3)oc2C)c1,n,n,n,76,n,n
CN(C)S(=O)(=O)N1CCN(S(=O)(=O)N(C)C)CC1,n,n,n,n,n,n
Cc1ccccc1OCC(=O)Nc1sc(C(=O)Nc2cccc(C)c2C)c(C)c1C#N,n,n,n,n,n,n
CCCOC(=O)Nc1ccc(S(=O)(=O)Nn2cnnc2)cc1,n,n,n,n,n,n
O=C1N(c2ccc(Cl)c(Cl)c2)CN(Cc2ccccc2)CN1n1cnnc1,n,n,n,n,n,n
COC(=O)c1ccc(Cn2cnc3c(sc4nc(N5CCOCC5)c5c(c43)CCCC5)c2=O)o1,n,n,n,52,n,n
O=C(Nc1ccc2c(c1)CCC2)c1cnccn1,n,n,n,n,68,n
CC(C)(C)C(=O)/C=C/Nc1ccccc1O,n,n,n,n,n,n
COc1ccc(N2C(=O)CCC2(C#N)c2ccc(OC)cc2)cc1 (centres undefined),n,n,n,n,66,n
CCC1(C)Cc2ccccc2-c2nc(NCCO)[nH]c(=O)c21 (centres undefined),n,n,n,69,56,n
Cc1cc(C(=O)N2CC(C)CC(C)C2)n(-c2ccccc2)n1 (centres undefined),32,n,n,n,n,n
CCOC(=O)C1=C(C)OC(N)=C(C#N)C1c1c(C)nn(-c2ccc(C)cc2)c1Cl (centres undefined),n,n,n,97,100,n
O=C(c1c(Cl)nc2sccn12)N(C(=O)c1c(Cl)nc2sccn12)c1ccc(Cl)cn1,n,n,n,100,100,n
CCCn1c(/N=C/c2ccc3c(c2)OCO3)nc2ccccc21,n,n,n,n,n,n
CCOC(=O)c1c(=O)n(O)c2ccc(OC)cc2[n+]1[O-],n,n,n,n,n,n
CCOC(=O)c1cnn(-c2ncnc3sc4c(c23)CCC4)c1N,n,n,n,n,n,n
Cc1ccc(NC(=O)CSc2nc3ccccc3c(=O)n2CCCC(=O)N2CCCC2)cc1,n,n,n,n,55,n
CCOC(=O)C1=C(C)NC(=O)NC1c1ccc(OCCO)c(OC)c1 (centres undefined),n,n,n,n,n,n
COc1cc(C(=O)N2CCC(n3cnc4cc(F)ccc43)CC2)cc(OC)c1OC,n,n,n,n,n,n
COCCN(C(=O)Cc1cccs1)C(C(=O)NCc1ccc(OC)cc1)c1ccc(C(C)C)cc1 (centres undefined),n,n,n,69,n,n
O=C(CN1C(=O)c2cccc3cccc1c23)NCc1cccnc1,n,n,n,n,83,n
Cc1cc(C(C)(C)C)cc(S(=O)(=O)NCCO)c1C,n,n,n,n,n,3
O=C1CCCCCN1C(=O)c1cccc(C(=O)N2CCCCCC2=O)c1,n,n,n,n,n,n
SMILES,PostGolgi ctrl,PostGolgi yeast,CYP2C19 act,CYP2C9 inhib,CYP2C19 inhib,CYP2C9 act
COc1ccc(CNC(=S)Nc2cccc(C)c2C)cc1,n,n,n,n,n,n
COc1ccc(-c2cc(C(=O)OCC(=O)N(C)C)c3ccccc3n2)cc1,n,n,n,71.6,88.0,n
CCCC(C)C(=O)N(Cc1ccccc1)c1ccccn1 (centres undefined),n,n,n,51,67,n
O=C(COC(=O)c1c2c(nc3ccccc13)CCCC2)c1cccs1,n,n,n,n,n,n
COc1cccc(C(=O)N2CCCC(c3nc(-c4cccs4)no3)C2)c1 (centres undefined),n,n,n,68,86,n
COc1ccccc1CCNC(=O)c1cnn2c(C(F)F)cc(C)nc12,n,n,n,n,77,n
CCOC(=O)CCN(Cc1cccs1)S(=O)(=O)c1ccc(F)cc1,n,n,n,n,75,n
COCCNC(=O)c1onc(CSc2ccccc2F)c1C(=O)O,n,n,n,n,n,n
CCc1ccc(NC2=NC(C(=O)NC3CCCCC3)CC(=O)N2)cc1 (centres undefined),n,n,n,n,n,n
Cc1ccc2nc(NC(=O)C3CCN(S(=O)(=O)c4cccs4)CC3)sc2c1,44,38,n,n,n,n
Fc1ccc2nc3[nH]c4ccccc4c3nc2c1,n,n,n,n,n,n
Cc1cccc(C)c1NC(=O)Cn1nnc(-c2ccc(N3CCOCC3)cc2)n1,n,n,n,n,n,n
COC(=O)C(Cc1cnc(Cl)s1)(C(=O)OC)c1ccc([N+](=O)[O-])cc1,n,n,n,73,91,n
O=C(CCC(=O)c1ccc[nH]1)c1ccc(Cl)cc1,n,n,n,n,n,n
O=C(Cc1ccc(Cl)cc1)NCCCn1ccnc1,n,n,n,88,98,n
COc1ccc2c(=O)c(-c3cnn(-c4ccccc4)c3)c(C)oc2c1,n,34,n,n,n,n
Cc1cc(C)nc(/N=C(/NC(=O)Nc2cccc(Cl)c2)Nc2ccccc2)n1,n,n,n,n,n,n
COc1cc(S(=O)(=O)N2CCOCC2)ccc1NC(=O)COC(=O)CC12CC3CC(CC(C3)C1)C2,n,n,n,82,69,n
O=C(c1ccc2c(c1)OCCO2)C1CCN(S(=O)(=O)c2ccc(F)cc2)CC1,n,n,n,n,n,n
COc1ccc(NC(=S)NC(NC(=O)C(C)C)C(Cl)(Cl)Cl)c([N+](=O)[O-])c1 (centres undefined),n,n,n,n,n,n
CCOC(=O)c1c(C)[nH]c(C(=O)COC(=O)c2oc3ccccc3c2C)c1C,n,n,n,n,n,n
COc1ccc(CCNC(=O)CS(=O)Cc2nc(-c3cccs3)oc2C)cc1OC (centres undefined),n,n,n,n,n,n
CN(C(=O)c1cccs1)c1ccccc1C(=O)O,n,n,n,n,n,n
CCCS/C(N)=N/N=C/c1cc(C)ccc1O,n,n,n,n,n,n
COc1ccc(N2CCN(C(=O)c3ccncc3)CC2)cc1,n,n,n,n,78.9,n
SMILES,PostGolgi ctrl,PostGolgi yeast,CYP2C19 act,CYP2C9 inhib,CYP2C19 inhib,CYP2C9 act
COc1ccc(OC)c(NC(=O)C(=O)/C=C(\O)c2cc(OC)ccc2OC)c1,30,n,n,n,n,n
CCCCC(=O)Nc1cccc(-c2nnc(-c3ccccc3)o2)c1,n,n,n,74.6,52.5,n
Cc1ccc(C)c(C(=O)CN2C3=NCCCN3c3ccccc32)c1,n,n,n,n,n,n
O=C(Cc1ccccc1)NCC1CCCO1 (centres undefined),n,n,n,n,n,n
CN1CCN(CCCNC(=O)Cn2nc(-c3ccccc3)ccc2=O)CC1,n,41,n,n,n,n
CC(=O)Nc1nc(-c2ccccc2)nc(C)c1C(C)=O,n,n,n,n,n,n
CC(C)c1nc(SCC(=O)Nc2ccc3c(c2)OCO3)n[nH]1,n,n,n,n,73,n
CCn1c(SCC(=O)Nc2ccc3c(c2)OCO3)nc2c1c(=O)n(C)c(=O)n2C,n,n,n,n,n,n
COc1cc(/C=c2\sc3n(c2=O)C(c2ccccc2)C(c2ccccc2)=NN=3)ccc1O (centres undefined),32.7,n,n,n,n,n
